Experimental data published in PubChem BioAssay (NCI).
Where “and” joins values, the source holds several entries; their conditions need not be identical. Identical values can stand only once. About 83,000 compounds went through this panel and 20% of them were active in at least one assay; those are over-represented in the sample as a whole.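 Testing used 96-well plates and a 48-hour single-concentration exposure. Example: -40 means 40% of the starting cells died.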 A number with no mark means an inactive call. Calls of active or inactive are those of the source. Rule for the calls: active = growth percent below 10; inactive = the rest.

What was measured:
Assay in all cases: NCI-60 one-dose screen, 48 h (100 = growth as untreated, 0 = no growth, -100 = all killed)
[1] = test system: HCT-15 colon; settings: 10 µM unless noted
[2] = test system: SNB-75 CNS; settings: 10 µM unless noted
[3] = test system: SNB-19 CNS; settings: 10 µM unless noted
[4] = test system: U251 CNS; settings: 10 µM unless noted
[5] = test system: SK-MEL-5 melanoma; settings: 10 µM unless noted
[6] = test system: UACC-62 melanoma; settings: 10 µM unless noted
[7] = test system: LOX IMVI melanoma; settings: 10 µM
[8] = test system: SK-MEL-28 melanoma; settings: 10 µM unless noted
[9] = test system: SK-MEL-2 melanoma; settings: 10 µM unless noted
[10] = test system: EKVX NSCLC; settings: 10 µM unless noted
[11] = test system: SN12C renal; settings: 10 µM unless noted
[12] = test system: UO-31 renal; settings: 10 µM unless noted
[13] = test system: TK-10 renal; settings: 10 µM unless noted
[14] = test system: ACHN renal; settings: 10 µM unless noted
[15] = test system: A498 renal; settings: 10 µM unless noted
[16] = test system: CCRF-CEM leukemia; settings: 10 µM unless noted
[17] = test system: MOLT-4 leukemia; settings: 10 µM unless noted
[18] = test system: CAKI-1 renal; settings: 10 µM unless noted
[19] = test system: PC-3 prostate; settings: 10 µM unless noted
[20] = test system: HT29 colon; settings: 10 µM unless noted

Row | Structure (SMILES) | growth [1] | growth [2] | growth [3] | growth [4] | growth [5] | growth [6] | growth [7] | growth [8] | growth [9] | growth [10] | growth [11] | growth [12] | growth [13] | growth [14] | growth [15] | growth [16] | growth [17] | growth [18] | growth [19] | growth [20]
1 | Nc1cc(-c2ccccc2)ccc1O | 93.3% | 105% | 98.5% | 101% | 118% | 88% | 90% | 93.3% | 120% | 96.4% | 104% | 93.4% | 127% | 104% | 93% | 37.2% | 25.1% |  |  | 
2 | On1c(-c2ccccc2)nc2ccccc2c1=S |  |  |  |  |  | -68.5% [100 µM] (active) and -97.5% [100 µM] (active) |  |  |  |  |  |  | 1.71% [100 µM] (active) and -38.8% [100 µM] (active) |  |  |  |  |  |  | 
3 | CCCOS(=O)(=O)c1ccccc1 | 102% |  | 103% | 106% | 112% | 102% | 103% | 122% | 114% | 110% | 103% | 83.3% | 102% | 102% | 100% |  | 107% | 91.8% |  | 
4 | O/N=C1\c2ccccc2-c2ccc(F)cc21 | 74.6% | 91.1% | 101% | 106% | 99.1% | 93.8% |  | 111% | 97.5% | 90.4% | 94.4% | 47.7% | 84.8% |  | 132% | 86.5% | 71.6% | 94.1% | 89.1% | 
5 | CCCCCCCCCCCCCCCCCC[S+](C)CC (stereo unspecified) | 38.8% | -25.1% (active) | 8.74% (active) | -57.5% (active) | -99.1% (active) | 19.3% | -51.6% (active) | 48.6% | 48.1% | 91.7% | 25.7% | 59.6% | 9.52% (active) | 16.2% | 63.2% |  | -4.95% (active) | 66.5% |  | 
6 | CC(/C=N/NC(N)=S)Cc1ccc(C(C)C)cc1 (stereo unspecified) | 80.2% | 71.4% | 69.3% | 88.7% |  | 54.5% | 79.5% | 82.4% |  | 80.5% |  | 45% | 99.6% | 103% | 51% | 65.9% | 67.7% | 58.7% | 73.5% | 
7 | O=C1C=CC(=O)N1c1ccccc1 |  |  | 106% | 94.1% | 106% | 93.2% |  | 117% | 103% |  | 84.4% | 87.4% | 105% | -37.3% (active) | 105% |  | 42.2% |  |  | 103%
8 | Cc1cc(N/N=C/c2ccccn2)nc2ccccc12 |  | 30.8% | 24.6% | 4.92% (active) | -43.7% (active) | -46.5% (active) |  | 18.1% | 50.2% |  | 17.4% | -8.77% (active) | 34.1% | 0.182% (active) | 27.7% | 2.52% (active) | 5.97% (active) | -8.9% (active) |  | 20.3%
9 | O=C1C=CC(=O)N1C1CCCCCCCCCCC1 | 88.6% | 79.4% | 97.1% | 91.6% | 92.9% | 88.8% |  | 91% | 84.2% |  |  | 60.4% | 71.5% | 50.1% | 113% | -11% (active) | 6.51% (active) | 43.5% | 86.9% | 
10 | Cc1ccc2cccc(OC(=O)Nc3cccc(C(F)(F)F)c3)c2n1 | 50.9% | 87.5% | 72.1% |  | 86.4% |  |  | 84.6% |  |  | 61.5% | 35.8% | 83% | 36.4% | 66.3% |  | 40.4% | 35.4% |  | 
11 | CCOC(=O)COc1cc(-c2ccccc2F)nc2cc3c(cc12)OCO3 |  |  |  |  |  | 69.3% [100 µM] and 35.8% [100 µM] |  |  |  |  |  |  | 126% [100 µM] and 78.4% [100 µM] |  |  |  |  |  |  | 
12 | CN=C(N)N/N=C(\C)c1ccc2c(c1)Cc1ccccc1-2 | -81.4% (active) |  | -40% (active) | -82.2% (active) | -100% (active) |  | -83.9% (active) | -98.4% (active) |  | 1.95% (active) | -40.5% (active) | -87.9% (active) | -75% (active) | -92.1% (active) | -8.05% (active) | -35.2% (active) | -63% (active) | -53.9% (active) | -20.6% (active) | 
13 | CC1=CC(=O)C=CC1(C)C(Cl)(Cl)Cl (stereo unspecified) | 97.3% | 109% | 92% | 83.1% | 103% | 95.7% |  | 102% | 87.5% | 100% |  | 92% | 80.2% | 97.3% | 87.6% | 94.9% | 93.9% | 104% |  | 
14 | Cc1nn(CCO)c(C)c1N=[N+]([O-])c1c(C)nn(CCO)c1C | -4.21% (active) | 52.4% | 98.2% | 69.6% | 71.5% |  | 16% | 83.2% | 58.1% | 23.4% | 60% | -93.6% (active) | -46.9% (active) | -42.8% (active) | 105% | 1.91% (active) |  |  | 76.6% | 
15 | Cc1oc2c(C)c3oc(=O)cc(C)c3cc2c1CCl | 91.8% |  | 81.5% | 82.9% | 77.6% | 44.3% | 56.6% | 93.3% | 109% | 68.4% | 67.8% | 47.6% | 86.1% |  | 61.8% | 47.6% | 63.6% | 51.8% | 91% | 
16 | O=C1CSC(=S)N1Cc1cccnc1 | 58.3% | 83.3% | 110% |  | 99.8% | 87.6% | 17.5% | 92.1% |  |  | 103% | 71% | 9.3% (active) | 97.2% |  | 12.9% | 51.4% | 63.9% | 85.1% | 
17 | CC(=O)c1c(O)c(C)c(O)c2c1OC1=CC(=O)C(C(C)=O)C(=O)C12C (stereo unspecified) | 84.4% |  | 96.9% | 74.9% | 90.9% | 62.8% |  | 84.4% | 83.7% | 51.9% | 143% | 58.7% | 103% | 89% | 76.3% |  | 71.9% | 74.2% | 45.3% | 
18 | CCCCCCCCCCCC1N=C(N)N=C(N)N1c1cccc(Br)c1 (stereo unspecified) | 71.5% | -12.7% (active) | -93.6% (active) | -75.2% (active) | 19.3% | 37.9% | 9.55% (active) | 70.4% |  | 43.2% | 8.08% (active) | 71.9% | -45% (active) | 25.3% | 76.1% | -15.1% (active) | -16.5% (active) | 80.5% |  | 
19 | COc1ccc2nc3cc([N+](=O)[O-])ccc3c(NNc3ccccc3)c2c1 | 69.4% | 23.5% | 73% | 29.1% | 88.5% | 74.6% | 84.2% | 97.1% | 74.9% |  | 92.4% | 91.4% | 60% | 68.7% |  |  | 128% | 86.1% |  | 
20 | N#Cc1c2ccccc2nc2ccccc12 |  | 97.8% | 92.1% | 94.9% | 94.8% |  | 101% | 132% | 125% |  | 93.5% | 77.5% |  |  | 67.1% | 98.2% | 97.1% | 98% | 91% | 110%
21 | S=C1NC2=C(COc3ccccc32)C(c2ccc(Cl)cc2)N1 (stereo unspecified) |  |  |  |  |  | -56.9% [100 µM] (active) and -100% [100 µM] (active) |  |  |  |  |  |  | -3.55% [100 µM] (active) and -100% [100 µM] (active) |  |  |  |  |  |  | 
22 | Oc1ccc(Nc2ccc3ccccc3c2)cc1 | 54.7% | 63.2% | 75.5% | 67.5% | 44.7% | 18% |  | 90.3% | 62.4% | 79% |  | 10.6% | 45.3% | 18.5% | 94.1% | 49% | 46.8% | 8.98% (active) | 39.2% | 
